The record followed here is PubChem BioAssay (EPA / NIEHS).

Records with an inconclusive call do not appear. Activity calls are given as the source filed them. How the source made its calls, unless noted: active means hit-call score of the fitted dose curve at least 0.9, where 1 is the maximum; inactive means score below 0.9.

Experiment [1] in a line: BSK_LPS_PGE2: BioMAP Diversity Plus: LPS Assay for Prostaglandin E2 (PGE2) Biomarker Activity (AID 2283082). To be noted: primary human HUVEC with PBMC; actives raise or lower the signal. The gist of the method: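 Endpoint derived from bidirectional curve fitting versus DMSO of ELISA-measured PGE2 in LPS-stimulated human primary vascular co-culture (HUVEC with PBMC) harvested at 24 h.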

Read-out in experiment [2]: Macrophage colony-stimulating factor (MCSF), CSF1 (gene 1435)
The experiment is described as follows: BSK_LPS_MCSF: BioMAP Diversity Plus: LPS Assay for Macrophage colony-stimulating factor (MCSF) Biomarker Activity (AID 2283083). To be noted: primary human HUVEC with PBMC; actives raise or lower the signal. The gist of the method: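 HUVEC–PBMC co-culture, M-CSF measured by ELISA 24 h after chemical dosing. Fitted in both directions relative to DMSO as negative control; overt cytotoxicity assessed by SRB total-protein staining in parallel cultures.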

Read-out in experiment [3]: Tissue Factor, F3 (gene 2152)
In words: BSK_LPS_TissueFactor: BioMAP Diversity Plus: LPS Assay for Tissue Factor Biomarker Activity (AID 2283084). To be noted: primary human HUVEC with PBMC; actives raise or lower the signal. The gist of the method: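 Human umbilical vein endothelial cells co-cultured with PBMC were dosed with compound. Cell-surface CD142 was measured by ELISA 24 h later. Activity was fitted bidirectionally against DMSO, with SRB total-protein staining in parallel cultures for cytotoxicity.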

Read-out in experiment [4]: Tumor necrosis factor (Homo sapiens) (UniProt P01375)
In words: BSK_LPS_TNFa: BioMAP Diversity Plus: LPS Assay for Tumour Necrosis Factor alpha (TNFa) Biomarker Activity (AID 2283085). The following applies: primary human HUVEC with PBMC; actives raise or lower the signal. The gist of the method: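 Primary human vascular co-culture of HUVEC and PBMC; TNFa ELISA 24 h after treatment, analysed as increase or decrease relative to DMSO control.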

Read-out in experiment [5]: Vascular cell adhesion molecule 1 (VCAM1), VCAM1 (gene 7412)
The experiment is described as follows: BSK_LPS_VCAM1: BioMAP Diversity Plus: LPS Assay for Vascular cell adhesion molecule 1 (VCAM1) Biomarker Activity (AID 2283086). To be noted: primary human HUVEC with PBMC; actives raise or lower the signal. Put shortly: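 Primary human vascular co-culture (umbilical vein endothelium plus PBMC) stimulated with LPS received chemical; 24 h later VCAM-1 was read by ELISA. Overt cytotoxicity was assessed by sulforhodamine B staining of parallel cultures at the same time point.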

Read-out in experiment [6]: CD38, CD38 (gene 952)
The experiment is described as follows: BSK_SAg_CD38: BioMAP Diversity Plus: SAg Assay for CD38 Biomarker Activity (AID 2283087). The following applies: primary human HUVEC with PBMC; actives raise or lower the signal. The gist of the method:
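Fluorescence ELISA of cell-surface CD38 served as the read-out, with either increase or decrease fitted against DMSO controls. Cells were a human umbilical vein endothelium plus PBMC co-culture under SEB/TSST-1 stimulation, measured 24 h after dosing.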

Read-out in experiment [7]: CD40, CD40 (gene 958)
The experiment is described as follows: BSK_SAg_CD40: BioMAP Diversity Plus: SAg Assay for CD40 Biomarker Activity (AID 2283088). The following applies: primary human HUVEC with PBMC; actives raise or lower the signal. The gist of the method:
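HUVEC plus PBMC co-culture, superantigen-activated, with CD40 read by ELISA 24 h after dosing. Curves fitted in both directions against DMSO. Overt cytotoxicity checked by parallel SRB total-protein staining.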

Read-out in experiment [8]: CD69, CD69 (gene 969)
In words: BSK_SAg_CD69: BioMAP Diversity Plus: SAg Assay for CD69 Biomarker Activity (AID 2283089).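 On AC50: cell surface CD69 protein quantified by ELISA with fluorescence detection.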 The following applies: primary human HUVEC with PBMC; actives raise or lower the signal. The gist of the method:
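Values derive from bidirectional fitting relative to DMSO vehicle. Cells: umbilical vein endothelium plus peripheral blood mononuclear cells, treated 24 h before fluorescent ELISA for CD69.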

Read-out in experiment [9]: Monocyte Chemoattractant Protein-1 (MCP1), CCL2 (gene 6347)
The experiment is described as follows: BSK_SAg_MCP1: BioMAP Diversity Plus: SAg Assay for Monocyte Chemoattractant Protein-1 (MCP1) Biomarker Activity (AID 2283090). To be noted: primary human HUVEC with PBMC; actives raise or lower the signal. The gist of the method: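 MCP-1 levels in the endothelial–PBMC SAg co-culture were quantified by ELISA at 24 h post-dosing; both increases and decreases versus DMSO scored. Cytotoxicity monitored by SRB total protein in parallel cultures.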

Read-out in experiment [10]: E-selectin (Homo sapiens) (UniProt P16581)
The experiment is described as follows: BSK_SAg_Eselectin: BioMAP Diversity Plus: SAg Assay for Eselectin Biomarker Activity (AID 2283091). The following applies: primary human HUVEC with PBMC; actives raise or lower the signal. Put shortly: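 Human umbilical vein endothelial cells co-cultured with peripheral blood mononuclear cells, SAg system. E-selectin is measured by ELISA 24 h after dosing and fitted bidirectionally against DMSO. Cytotoxicity is checked by SRB staining of parallel cultures.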

Read-out in experiment [11]: Monokine induced gamma interferon (MIG), CXCL9 (gene 4283)
The experiment is described as follows: BSK_SAg_MIG: BioMAP Diversity Plus: SAg Assay for Monokine induced gamma interferon (MIG) Biomarker Activity (AID 2283092). To be noted: primary human HUVEC with PBMC; actives raise or lower the signal. Put shortly:
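Values reflect bidirectional fitting of ELISA-measured MIG against DMSO vehicle, taken 24 h after dosing of a co-culture of human umbilical vein endothelial cells and peripheral blood mononuclear cells.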

Experiment [12] in a line: BSK_SAg_PBMCCytotoxicity: PBMC Cytotoxicity Assessment in the BioMAP Diversity Plus: SAg Assay (AID 2283093).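 Further: PBMC viability measured as Alamar Blue reduction fluorescence at 546/580 nm; fitted both ways against DMSO so a hit may be loss or gain of signal.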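 On AC50: PBMC superantigen activated with SEB plus TSST-1 one hour after compound addition.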 To be noted: primary human HUVEC with PBMC. The gist of the method:
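Compound added to 75,000 PBMC/well for 1 h; SEB and TSST-1 then added at 20 ng/mL final each; 90 h incubation; Alamar Blue 6 h; read 546/580 nm ex/em. Activity fitted bidirectionally relative to DMSO baseline.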

Read-out in experiment [13]: Interleukin-8 (IL8), CXCL8 (gene 3576)
In words: BSK_SAg_IL8: BioMAP Diversity Plus: SAg Assay for Interleukin-8 (IL8) Biomarker Activity (AID 2283094). To be noted: primary human HUVEC with PBMC; actives raise or lower the signal. Put shortly: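 In this co-culture of human umbilical vein endothelium with peripheral blood mononuclear cells, IL-8 is assayed by ELISA at 24 h. DMSO serves as baseline for bidirectional curve fitting.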

A short description of experiment [14]: BSK_SAg_Proliferation: Cell Proliferation Assessment in the BioMAP Diversity Plus: SAg Assay (AID 2283095).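 Further: relative cell number as total protein by SRB absorbance in sub-confluent culture.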 The following applies: primary human HUVEC with PBMC. The gist of the method:
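Readout is SRB-stained protein (560 nm) in a primary human HUVEC and PBMC co-culture; sub-confluent cultures are read at 96 h. Activity is fitted bidirectionally using DMSO as baseline.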

Experiment [15] addresses human CYP2B6, CYP2B6 (gene 1555) (UniProt P20813). In words: NVS_ADME_hCYP2B6: NovaScreen (NVS) CYP450-related Enzyme Activity (ADME) Assay for human CYP2B6 (AID 2283101; active means hit-call score of the fitted dose curve at least 0.9, where 1 is the maximum). Put shortly: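 Compounds were first screened in duplicate at 10 uM against recombinant enzyme, with the fluorescent product measured after 1 hour. Active compounds were retested over a concentration series. Loss of fluorescence versus acetonitrile control was scored as reduced enzyme activity.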

Experiment [16] in a line: BSK_SAg_SRB: Viability Assessment in the BioMAP Diversity Plus: SAg Assay (AID 2283096).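 Further: cells read one day after compound addition; hits may be either gain or loss of signal compared with DMSO.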 To be noted: primary human HUVEC with PBMC. The gist of the method: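 Total protein by sulforhodamine B staining, 24 h after dosing, in HUVEC–PBMC co-culture; DMSO-referenced bidirectional fitting.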
Experiment [17] has as its target human CYP1A1, CYP1A1 (gene 1543) (UniProt P04798). In words: NVS_ADME_hCYP1A1: NovaScreen (NVS) CYP450-related Enzyme Activity (ADME) Assay for human CYP1A1 (AID 2283100; active means hit-call score of the fitted dose curve at least 0.9, where 1 is the maximum). Put shortly: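 Recombinant CYP1A1 with a fluorogenic substrate, cell-free, read 1 h after dosing; acetonitrile as negative control. Single-concentration screen at 10 uM in duplicate, then concentration-response up to 20 uM for chemicals meeting ~30% inhibition threshold.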

Chain of E-selectin (Homo sapiens) (P16581 whole entry, looked up): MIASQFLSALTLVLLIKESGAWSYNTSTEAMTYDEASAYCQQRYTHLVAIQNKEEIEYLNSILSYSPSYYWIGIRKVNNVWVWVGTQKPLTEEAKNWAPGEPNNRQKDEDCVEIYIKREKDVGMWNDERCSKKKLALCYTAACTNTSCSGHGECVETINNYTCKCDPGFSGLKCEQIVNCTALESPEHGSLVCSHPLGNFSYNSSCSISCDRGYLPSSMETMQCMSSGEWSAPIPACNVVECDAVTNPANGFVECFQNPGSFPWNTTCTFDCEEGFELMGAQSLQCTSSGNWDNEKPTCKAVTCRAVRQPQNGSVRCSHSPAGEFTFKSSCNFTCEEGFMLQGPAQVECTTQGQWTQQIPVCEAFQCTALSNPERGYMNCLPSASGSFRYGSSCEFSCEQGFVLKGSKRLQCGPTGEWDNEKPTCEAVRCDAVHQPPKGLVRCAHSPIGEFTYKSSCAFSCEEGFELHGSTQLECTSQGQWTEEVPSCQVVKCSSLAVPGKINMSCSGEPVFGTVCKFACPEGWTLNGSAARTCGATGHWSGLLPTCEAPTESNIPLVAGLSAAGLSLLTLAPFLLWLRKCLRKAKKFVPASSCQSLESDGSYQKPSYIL
Chain of Tumor necrosis factor (Homo sapiens) (P01375 whole entry, looked up): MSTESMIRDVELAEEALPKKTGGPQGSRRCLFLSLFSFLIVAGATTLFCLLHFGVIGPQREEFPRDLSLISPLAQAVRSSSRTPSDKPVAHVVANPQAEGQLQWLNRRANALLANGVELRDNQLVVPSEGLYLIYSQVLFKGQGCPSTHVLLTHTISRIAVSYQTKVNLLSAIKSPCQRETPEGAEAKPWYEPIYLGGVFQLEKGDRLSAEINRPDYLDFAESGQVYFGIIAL
Chain of human CYP1A1, CYP1A1 (gene 1543) (P04798 whole entry, looked up): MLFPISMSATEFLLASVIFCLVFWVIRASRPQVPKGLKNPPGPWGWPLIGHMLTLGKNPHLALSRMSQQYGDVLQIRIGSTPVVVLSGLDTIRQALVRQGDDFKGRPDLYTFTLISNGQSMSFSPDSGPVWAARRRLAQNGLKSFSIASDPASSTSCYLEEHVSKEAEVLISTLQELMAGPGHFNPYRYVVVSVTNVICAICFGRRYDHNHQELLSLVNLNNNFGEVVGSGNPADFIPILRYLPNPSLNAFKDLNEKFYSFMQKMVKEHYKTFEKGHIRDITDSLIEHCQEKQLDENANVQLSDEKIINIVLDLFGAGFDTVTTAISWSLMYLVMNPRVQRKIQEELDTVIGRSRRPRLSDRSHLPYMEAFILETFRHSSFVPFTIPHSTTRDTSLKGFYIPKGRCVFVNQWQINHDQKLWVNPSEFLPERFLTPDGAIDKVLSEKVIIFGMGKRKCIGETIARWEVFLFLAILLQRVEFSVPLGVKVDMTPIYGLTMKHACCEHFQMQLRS
Chain of human CYP2B6, CYP2B6 (gene 1555) (P20813 whole entry, looked up): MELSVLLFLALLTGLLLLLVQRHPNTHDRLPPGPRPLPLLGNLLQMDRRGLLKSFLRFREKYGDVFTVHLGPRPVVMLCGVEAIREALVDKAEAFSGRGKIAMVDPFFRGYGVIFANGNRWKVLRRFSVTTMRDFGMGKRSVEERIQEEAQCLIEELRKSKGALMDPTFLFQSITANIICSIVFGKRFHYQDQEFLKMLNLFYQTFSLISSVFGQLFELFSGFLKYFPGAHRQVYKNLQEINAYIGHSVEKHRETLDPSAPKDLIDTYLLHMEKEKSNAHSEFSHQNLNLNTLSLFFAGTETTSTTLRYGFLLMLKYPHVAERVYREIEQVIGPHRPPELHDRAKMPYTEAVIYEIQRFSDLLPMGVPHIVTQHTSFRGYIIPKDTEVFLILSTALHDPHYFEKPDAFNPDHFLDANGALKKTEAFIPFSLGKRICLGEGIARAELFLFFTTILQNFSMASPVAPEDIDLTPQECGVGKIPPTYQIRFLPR

Take `OC12N=C(c3ccccc3)SC1Cc1cc(Cl)ccc12` (stereo not given): the result in experiment [1], in experiment [2], in experiment [3], in [4], in [6] and in [8] was inactive. In addition, the result in [9], in experiment [10], in [11] and in [13] was inactive. For the same compound, the half-maximal activity concentration (AC50) (as a rule, the concentration giving half of the maximal activity seen) in [5] was 10.3 µM (active); in experiment [7], 20 µM (active); in experiment [12], 28.6 µM (active); in experiment [14], 25.4 µM (active); in experiment [15] it was 3.9 µM (active).
`CC[C@@H]1C[C@H](N(Cc2cc(C(F)(F)F)cc(C(F)(F)F)c2)C(C)=O)c2cc(C(F)(F)F)ccc2N1C(=O)OC(C)C`: the outcome in experiment [1], in experiment [2], in experiment [3], in experiment [4], in [5] and in [7] was inactive. For the same compound, the result in [8], in experiment [9], in [10], in [11], in experiment [12] and in experiment [13] was inactive. In addition, in experiment [14], the outcome was inactive.
Consider `CC/C(=C(/CC)c1ccc(O)cc1)c1ccc(O)cc1`, for which the AC50 is 20 µM (active) in [1]; 15.2 µM (active) in experiment [2]; 29.9 µM (active) in experiment [3]; 32.3 µM (active) in experiment [4]; 26.8 µM (active) in [5]; 19 µM (active) in experiment [6]. In addition, the concentration at half-maximal activity (AC50) in [7] is 17.8 µM (active); in [8] it was 25.1 µM (active); in experiment [9], 21.6 µM (active); in experiment [10] it was 8.84 µM (active); in experiment [11], 31.9 µM (active); in experiment [12], 29.1 µM (active). Moreover, the concentration at half-maximal activity (AC50) in experiment [13] was 13.4 µM (active); in [14] it was 11.8 µM (active); in experiment [16], 23.1 µM (active).
Turning to `CN(C[C@@H](CC[N+]12CCC(C3CCCCC3)(CC1)CC2)c1ccc(Cl)c(Cl)c1)C(=O)c1cc(C(F)(F)F)cc(C(F)(F)F)c1`, the result in [1] was inactive. Further, the AC50 in experiment [2] was 23.6 µM (active); in experiment [3] it was 25 µM (active); in [4] it was 13.7 µM (active); in experiment [5], 31.3 µM (active); in experiment [6], 13.3 µM (active); in experiment [7], 20 µM (active). The half-maximal activity concentration (AC50) in [8] is 21.9 µM (active); in experiment [9], 17.1 µM (active); in [10], 13.3 µM (active); in experiment [11], 27.8 µM (active); in experiment [13], 13.9 µM (active); in experiment [14], 5.2 µM (active). For the same compound, the AC50 was 26.9 µM (active) in experiment [16] and 14.8 µM (active) in [17].
Take `Cc1ccc2oc(CN(Cc3ccccc3)C(=O)Nc3c(F)cc(F)cc3F)c(-c3ccc(Cl)cc3)c2c1`: the result in experiment [1], in [2], in experiment [3], in experiment [4], in [5] and in experiment [6] was inactive. The result in experiment [7], in [8], in experiment [9], in experiment [10], in experiment [11] and in experiment [13] was inactive. Further, in [14], the AC50 is 6.03 µM (active).
For `CC(C)(C)c1csc(-c2cc3cc(OCc4ccccc4CC(=O)O)ccc3o2)n1`, the outcome in experiment [1] and in experiment [3] was inactive. The half-maximal activity concentration (AC50) in [2] was 27.2 µM (active); in experiment [4], 17.7 µM (active); in experiment [5] it was 18.8 µM (active); in experiment [6], 17.9 µM (active); in experiment [7], 19.1 µM (active); in experiment [8] it was 19.8 µM (active). Also, the AC50 in [9] was 29.9 µM (active); in [10], 32.1 µM (active); in experiment [11] it was 38.5 µM (active); in [13], 15.5 µM (active); in experiment [14], 20.1 µM (active); in experiment [16] it was 20 µM (active).
